Measurements: the supplement of paper PMC10849652
The full data set covers some 7,900 targets. This sample favours those with a hit. About 0.6% of all pairs of compound and target were hits. A number with no mark means an inactive call.

Columns and labels:
Assay in all cases: log2 fold change, soluble protein after heating vs DMSO (PISA); higher = thermal stabilisation; K562 cells, 10 uM, 30 min; active = over 0.2 and 3.5 SD of the protein, either way, in both replicates (recomputed)
[1] = compound: CS(=O)(=O)c1ccc(-c2cnc(N)c(C(=O)Nc3ccccc3)n2)cc1
Outline: (§1)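 Quantification of soluble protein used TMTpro 16plex LC-MS/MS, with channel sums equalised. Samples were the supernatant after 21,000xg for 90 min of pooled aliquots from K562 cells (2×10^6 cells/mL) treated with 10 μM compound for 30 min, heated for 3 min over 48°C-58°C, and extracted in PBS with 0.5% NP-40 at 4°C. Values, from duplicates, describe thermal stability against control samples on a log2 fold-change scale.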

[2] = compound: C[C@@H](Oc1cc(-c2cnn(C3CCNCC3)c2)cnc1N)c1c(Cl)ccc(F)c1Cl [crizotinib]
Outline: as §1

[3] = compound: C[C@@H]1COCCN1C2=NC(=NC(=C2)C3(CC3)S(=O)(=O)C)C4=C5C=CNC5=CC=C4
Outline: as §1

[4] = compound: C[C@H](C1=CC=C(C=C1)C(=O)NC2=C3C=CNC3=NC=C2)N
Outline: as §1

[5] = compound: C[C@H](Nc1ncnc2nc[nH]c12)c1cc2cccc(Cl)c2c(=O)n1-c1ccccc1 [duvelisib]
Outline: as §1

[6] = compound: Cc1cc(Nc2cc(N3CCN(C)CC3)nc(Sc3ccc(NC(=O)C4CC4)cc3)n2)n[nH]1 [tozasertib]
Outline: as §1

[7] = compound: Cc1cc(SCc2sc(-c3ccc(C(F)(F)F)cc3)nc2C)ccc1OCC(=O)O
Outline: as §1

[8] = compound: Cc1ccc(-n2nc(C(C)(C)C)cc2NC(=O)Nc2ccc(OCCN3CCOCC3)c3ccccc23)cc1 [doramapimod]
Outline: as §1

[9] = compound: Cc1ccc(NC(=O)c2ccc(CN3CC[C@H](N(C)C)C3)c(C(F)(F)F)c2)cc1Nc1nccc(-c2cncnc2)n1 [bafetinib]
Outline: as §1

[10] = compound: Cc1cn(-c2cc(NC(=O)c3ccc(C)c(Nc4nccc(-c5cccnc5)n4)c3)cc(C(F)(F)F)c2)cn1 [nilotinib]
Outline: as §1

[11] = compound: Cc1nc(Nc2n[nH]c3c2CN(C(=O)N[C@H](CN(C)C)c2ccccc2)C3(C)C)c2sccc2n1
Outline: as §1

[12] = compound: Cc1nc(Nc2ncc(C(=O)Nc3c(C)cccc3Cl)s2)cc(N2CCN(CCO)CC2)n1 [dasatinib]
Outline: as §1

[13] = compound: Cc1ncc(-c2ccnc(Nc3ccc(S(C)(=O)=O)cc3)n2)n1C(C)C
Outline: as §1

[14] = compound: Cn1cc(-c2ccc3c(c2)CCN3C(=O)Cc2cccc(C(F)(F)F)c2)c2c(N)ncnc21
Outline: as §1

[15] = compound: Cn1cncc1[C@@](N)(c1ccc(Cl)cc1)c1ccc2c(c1)c(-c1cccc(Cl)c1)cc(=O)n2C [tipifarnib]
Outline: as §1

[16] = compound: FC(F)(F)c1ccc(/C=C/c2nc(COc3ccc(CCCCn4ccnn4)cc3)co2)cc1 [mubritinib]
Outline: as §1

[17] = compound: Cc1cc(Nc2cc(CN3CCOCC3)c3nc(C)c(Cc4ccc(Cl)cc4F)n3n2)n[nH]1 [gandotinib]
Outline: as §1

[18] = compound: Cc1cccc(CC(=O)N2CCc3c2ccc(-c2cn(C)c4ncnc(N)c24)c3F)n1
Outline: as §1

[19] = compound: Cc1ccc(C(=O)N(CCCN)[C@@H](c2nc3cc(Cl)ccc3c(=O)n2Cc2ccccc2)C(C)C)cc1 [ispinesib]
Outline: as §1

[20] = compound: Cn1cc(-c2ccc3nnc(C(F)(F)c4ccc5ncccc5c4)n3n2)cn1
Outline: as §1

UniProt Q8TD22, sequence (Q8TD22 whole entry, looked up): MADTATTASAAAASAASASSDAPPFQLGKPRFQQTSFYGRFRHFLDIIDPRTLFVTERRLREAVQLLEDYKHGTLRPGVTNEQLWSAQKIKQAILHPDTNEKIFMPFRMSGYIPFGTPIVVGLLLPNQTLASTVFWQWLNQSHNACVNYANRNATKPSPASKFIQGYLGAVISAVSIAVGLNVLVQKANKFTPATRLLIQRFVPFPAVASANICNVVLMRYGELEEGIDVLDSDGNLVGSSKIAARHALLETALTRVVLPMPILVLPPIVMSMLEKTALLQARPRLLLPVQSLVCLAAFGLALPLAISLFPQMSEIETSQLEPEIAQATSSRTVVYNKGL
UniProt Q99961, sequence (Q99961 whole entry, looked up): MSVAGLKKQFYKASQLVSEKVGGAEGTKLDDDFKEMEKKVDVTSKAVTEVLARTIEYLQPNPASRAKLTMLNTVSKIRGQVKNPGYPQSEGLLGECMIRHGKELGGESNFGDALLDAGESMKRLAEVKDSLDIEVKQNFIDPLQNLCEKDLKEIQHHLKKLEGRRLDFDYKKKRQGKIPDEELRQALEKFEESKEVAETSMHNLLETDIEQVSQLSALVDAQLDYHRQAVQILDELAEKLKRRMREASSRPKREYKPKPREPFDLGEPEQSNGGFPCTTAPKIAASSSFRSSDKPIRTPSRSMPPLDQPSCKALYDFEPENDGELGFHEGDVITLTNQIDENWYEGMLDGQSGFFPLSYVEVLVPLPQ
UniProt Q5VUM1, sequence (Q5VUM1 whole entry, looked up): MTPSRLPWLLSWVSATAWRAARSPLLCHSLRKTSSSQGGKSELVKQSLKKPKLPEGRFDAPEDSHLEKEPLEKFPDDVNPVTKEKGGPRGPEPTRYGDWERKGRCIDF
UniProt Q04206, sequence (Q04206 whole entry, looked up): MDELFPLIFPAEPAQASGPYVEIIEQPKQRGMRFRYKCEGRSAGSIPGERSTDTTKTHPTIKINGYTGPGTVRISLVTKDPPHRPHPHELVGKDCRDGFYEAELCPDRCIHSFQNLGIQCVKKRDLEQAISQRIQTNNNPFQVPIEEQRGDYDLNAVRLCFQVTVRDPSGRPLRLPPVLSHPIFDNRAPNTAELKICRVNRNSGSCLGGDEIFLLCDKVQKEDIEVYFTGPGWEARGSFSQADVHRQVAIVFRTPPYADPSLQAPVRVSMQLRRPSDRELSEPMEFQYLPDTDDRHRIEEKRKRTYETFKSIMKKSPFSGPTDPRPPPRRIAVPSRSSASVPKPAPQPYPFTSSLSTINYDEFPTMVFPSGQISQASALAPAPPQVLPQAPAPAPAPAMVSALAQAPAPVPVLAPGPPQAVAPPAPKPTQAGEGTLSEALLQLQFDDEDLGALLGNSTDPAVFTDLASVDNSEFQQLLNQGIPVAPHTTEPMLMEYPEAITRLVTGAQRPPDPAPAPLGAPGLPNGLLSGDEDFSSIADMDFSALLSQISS
UniProt O75446, sequence (O75446 whole entry, looked up): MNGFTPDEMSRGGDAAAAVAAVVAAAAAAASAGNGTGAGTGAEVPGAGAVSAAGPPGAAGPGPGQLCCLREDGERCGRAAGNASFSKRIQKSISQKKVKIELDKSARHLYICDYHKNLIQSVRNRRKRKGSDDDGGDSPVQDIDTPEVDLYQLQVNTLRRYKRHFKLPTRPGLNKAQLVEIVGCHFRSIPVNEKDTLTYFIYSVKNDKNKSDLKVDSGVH
UniProt P04049, sequence (P04049 whole entry, looked up): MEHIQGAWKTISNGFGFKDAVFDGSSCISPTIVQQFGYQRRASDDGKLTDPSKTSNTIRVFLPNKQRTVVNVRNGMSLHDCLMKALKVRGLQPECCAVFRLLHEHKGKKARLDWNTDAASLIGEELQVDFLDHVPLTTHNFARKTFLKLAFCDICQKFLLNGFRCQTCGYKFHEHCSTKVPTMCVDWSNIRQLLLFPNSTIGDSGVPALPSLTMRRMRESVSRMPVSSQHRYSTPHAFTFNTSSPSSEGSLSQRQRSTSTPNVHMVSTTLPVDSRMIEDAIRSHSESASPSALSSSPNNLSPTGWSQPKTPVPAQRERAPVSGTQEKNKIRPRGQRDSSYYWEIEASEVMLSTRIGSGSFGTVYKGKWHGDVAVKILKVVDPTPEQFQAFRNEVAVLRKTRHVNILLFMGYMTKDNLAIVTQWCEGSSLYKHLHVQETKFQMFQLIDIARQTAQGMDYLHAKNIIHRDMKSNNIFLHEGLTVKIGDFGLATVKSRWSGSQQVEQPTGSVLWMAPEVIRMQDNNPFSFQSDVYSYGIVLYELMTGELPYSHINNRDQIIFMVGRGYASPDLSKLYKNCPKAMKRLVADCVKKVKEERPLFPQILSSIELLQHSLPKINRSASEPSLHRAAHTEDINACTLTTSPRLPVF
UniProt Q9BWJ5, sequence (Q9BWJ5 whole entry, looked up): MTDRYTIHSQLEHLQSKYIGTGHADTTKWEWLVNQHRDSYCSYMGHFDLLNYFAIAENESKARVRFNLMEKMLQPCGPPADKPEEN
UniProt Q99496, sequence (Q99496 whole entry, looked up): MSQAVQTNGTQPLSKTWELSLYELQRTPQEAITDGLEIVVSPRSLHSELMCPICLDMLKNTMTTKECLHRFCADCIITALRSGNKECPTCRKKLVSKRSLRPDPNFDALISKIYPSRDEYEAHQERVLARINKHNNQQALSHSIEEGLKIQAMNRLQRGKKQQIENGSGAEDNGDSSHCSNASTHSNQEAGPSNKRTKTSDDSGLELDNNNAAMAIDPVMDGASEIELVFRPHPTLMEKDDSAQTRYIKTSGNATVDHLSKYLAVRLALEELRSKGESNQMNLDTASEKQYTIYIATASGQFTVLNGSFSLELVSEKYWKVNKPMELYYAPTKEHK

Target	log2 fold change [1]	log2 fold change [2]	log2 fold change [3]	log2 fold change [4]	log2 fold change [5]	log2 fold change [6]	log2 fold change [7]	log2 fold change [8]	log2 fold change [9]	log2 fold change [10]	log2 fold change [11]	log2 fold change [12]	log2 fold change [13]	log2 fold change [14]	log2 fold change [15]	log2 fold change [16]	log2 fold change [17]	log2 fold change [18]	log2 fold change [19]	log2 fold change [20]
RABGAP1L isoform 5 (UniProt Q5R372)	0.071	0.003	0.022	0.046	0.008	-0.121	-0.015	-0.073	-0.031	0.112	-0.003	-0.054	-0.047	-0.002	0.073	0.036	–	–	–	–
SF3B5 (UniProt Q9BWJ5)	0.027	-0.012	0.176	–	0.358	-0.152	0.002	-0.089	-0.115	0.029	0.008	-0.189	-0.064	–	-0.018	-0.043	0.087	-0.056	–	–
RAF1 isoform 2 (UniProt P04049)	0.023	-0.305	-0.135	-0.092	0.068	0.093	0.035	0.133	-0.062	–	–	-0.191	–	0.181	-0.185	-0.286	0.131	-0.168	-0.145	-0.144
SDHAF4 (UniProt Q5VUM1)	0.033	-0.047	0.153	0.181	0.003	0	-0.038	0.091	-0.078	-0.043	-0.003	0.034	0.056	0.077	-0.041	0.03	–	–	–	–
RABGAP1L isoform 3 (UniProt Q5R372)	-0.018	0.005	-0.004	-0.138	-0.013	-0.011	0.05	0.052	-0.045	-0.031	-0.001	-0.038	-0.037	-0.005	0.016	-0.001	-0.018	0.024	0.046	0.013
SFXN5 (UniProt Q8TD22)	0.144	0.021	0.073	-0.137	-0.07	-0.015	0.076	-0.055	-0.3 (active)	-0.052	0.049	0.084	0.134	0.107	0.022	0.041	-0.026	0.017	0.049	0.093
RELA (UniProt Q04206)	0.03	0.036	0.005	-0.029	0.018	0.059	0.055	–	-0.04	-0.023	-0.295 (active)	–	-0.031	0.04	-0.04	0.044	-0.086	0.006	0.017	-0.047
RAB3IL1 (UniProt E9PK89)	0.036	-0.003	0.163	-0.211	–	-0.099	–	-0.07	-0.053	-0.007	-0.189	–	-0.101	0.258	-0.035	–	0.154	0.01	0.07	0.056
SH3GL1 (UniProt Q99961)	0.067	-0.144	0.024	0.062	0.019	0.045	0.103	0.007	-0.018	-0.084	-0.18	-0.262	-0.014	0.055	-0.114	0.122	-0.031	0.069	-0.156	0.02
RNF2 (UniProt Q99496)	0.008	-0.028	-0.013	-0.105	-0.033	0.149	0.073	-0.093	-0.102	0.065	-0.214	-0.106	0.061	-0.005	-0.026	-0.031	-0.091	0.022	–	–
SAP30 (UniProt O75446)	-0.087	0.012	-0.047	0.098	-0.09	–	0.124	-0.088	–	0.083	0.01	-0.008	0.006	-0.073	0.068	-0.118	0.162	0.076	–	–
SCAMP2 (UniProt H3BUB6)	0.085	0.128	-0.011	0.317	0.166	-0.159	-0.305	-0.088	-0.226	-0.056	0.03	0	-0.069	0.062	0.188	0.023	–	–	-0.258	0.095
